In ChEMBL document CHEMBL1157539, “Thousands of chemical starting points for antimalarial lead identification” (Nature, 2010):

Legend:
Assay type in all cases: functional
Plasmodium falciparum [1] = test: GSK_TCMDC: Inhibition of Plasmodium falciparum 3D7 in whole red blood cells, using parasite LDH activity as an index of growth. Test compounds present at 2uM
Plasmodium falciparum [2] = test: GSK_TCMDC: Inhibition of Plasmodium falciparum Dd2 in whole red blood cells, using parasite LDH activity as an index of growth. Test compounds present at 2uM
HepG2 = test: GSK_TCMDC: Percent inhibition of human HepG2 cell line. Test compounds present at 10uM.

| Compound | Inhibition (Plasmodium falciparum [1]) | Inhibition (Plasmodium falciparum [2]) | Inhibition (HepG2) |
| --- | --- | --- | --- |
| CN1c2ccc([N+](=O)[O-])cc2C(C)(C)C12C=Cc1cc(Br)cc([N+](=O)[O-])c1O2 (stereo unspecified) | 100% | 99% | 0% |
| O=C(Cc1cccc(O)c1)Nc1ccc(-c2cccc(-c3nc4cc(C(F)(F)F)ccc4[nH]3)c2)cc1 | 86% | 1% | 14% |
| COc1ccc(CCN2CC[C@H](Nc3nc(-c4ccc(F)c(F)c4)nc4ccccc34)C2)cc1S(N)(=O)=O.Cl | 99% | 64% | 18% |
| CC(=O)Nc1ccc(S(=O)(=O)Nc2ccc(Nc3nc(C)cc(N(C)C)n3)cc2)cc1 | 100% | 22% | 0% |
| CC(C)Cc1nc(N2CCOCC2)c2nnn(Cc3ccccc3)c2n1 | 98% | 76% | 7% |
| CC(C)(C)OC(=O)N(Cc1cc(-n2nnnc2C(F)(F)F)ccc1O)[C@H]1CCCN(C(=O)OC(C)(C)C)[C@H]1c1ccccc1 | 98% | 66% | 14% |
| Cc1nc2ccc3ccc(CNc4ccc(C(=O)N[C@@H](CCC(=O)O)C(=O)N[C@@H](Cc5cccs5)C(=O)O)c(F)c4)cc3c2c(=O)[nH]1 | 97% | 96% | 43% |
| COc1ccc(NC(=O)[C@H](C)Nc2cc(C)nc(NCC3CCCCC3)n2)cc1.O=C(O)C(F)(F)F | 92% | 13% | 12% |
| COc1cc(Nc2ccnc3ccc(C(C)(C)C)cc23)cc(OC)c1OC | 100% | 80% | 12% |
| COc1ccc2ccc(F)c(CC(=O)N3CCOC(CNCc4cccc(-c5ccsc5)n4)C3)c2n1 (stereo unspecified) | 92% | 1% | 1% |
| Fc1ccc(CNc2nc(-c3ccc(F)c(C(F)(F)F)c3)n(-c3cccc(C(F)(F)F)c3)n2)cc1 | 95% | 80% | 0% |
| Nc1ncc(-c2ccc3nccc(-c4ccncc4)c3c2)cc1S(=O)(=O)N1CCOCC1 | 100% | 99% | 39% |
| NC(=O)c1ccc(C(=O)Nc2cccc(-c3csc(-c4nc5ccccc5[nH]4)c3)c2)cc1 | 100% | 35% | 14% |
| Cc1cccc(NC(=O)c2ccc(C(=O)NC3CCN(CC4CCCCC4)C3)cc2)c1.O=C(O)C(F)(F)F (stereo unspecified) | 88% | 3% | 17% |
| Cc1cccc2nc(-c3ccc(-c4cccc(NC(=O)Nc5cccc(C#N)c5)c4)cc3)[nH]c12 | 100% | 86% | 25% |
| COc1ccc2nccc([C@@H](O)CN3CCC(NCc4ccc5c(c4)NC(=O)C(C)(C)O5)CC3)c2c1.O=C(O)C(=O)O | 100% | 70% | 6% |
| N#CCCN1CCN(Cc2cccc(-c3ccc(-c4nc5ccccc5[nH]4)cc3)c2)CC1.O=C(O)C(F)(F)F | 93% | 20% | 18% |
| Cc1cccc(CCCNC(=O)CN(c2cccc(C(F)(F)F)c2)S(=O)(=O)c2ccc(C(F)(F)F)cc2)c1 | 96% | 94% | 9% |
| CC1(C)N=C(N)N=C(N)N1CCc1ccccc1.Cl | 93% | 0% | 50% |
| CC(=O)Nc1ccc(C(=O)Nc2cccc(-c3cccc(-c4nc5cc(F)ccc5[nH]4)c3)c2)cn1 | 99% | 98% | 0% |
| O=C(Cc1ccc(NC(=O)c2ccc(O)c(-c3ccc(Cl)c(Cl)c3)c2)cc1)NCCc1ccc(Cl)c(Cl)c1 | 99% | 88% | 0% |
| Cc1cccc2nc(-c3ccc(-c4cccc(CN5CCN(c6ccncc6)CC5)c4)s3)[nH]c12.O=C(O)C(F)(F)F | 100% | 99% | 48% |
